Measurements as given in PubChem BioAssay AID602396 (The Scripps Research Institute Molecular Screening Center, 2012).
The whole screen tested about 360,000 compounds, of which about 460 (0.13%) were called active. This excerpt belongs to a sample that is enriched for actives. Unmarked numbers belong to inactive results.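 The calls were made as follows: active = inhibition above the mean inhibition of all tested compounds plus 3 SD (cut at about 73% in these data); inactive = the rest.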

Each compound was assayed against Nuclear receptor subfamily 5 group A member 2 (Homo sapiens) (UniProt O00482) (assay: LRH-1 (NR5A2) inverse agonists, primary screen, cell-based, luminescence, HEK293T, StAR-luciferase reporter (AID 602396;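 also: 0% = DMSO wells and 100% = reporter-only cells lacking LRH-1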)). Conditions: LRH-1 transfected, 24 h, at 3.6 µM, active compounds read high.
Chain of Nuclear receptor subfamily 5 group A member 2 (Homo sapiens) (O00482 whole entry, looked up): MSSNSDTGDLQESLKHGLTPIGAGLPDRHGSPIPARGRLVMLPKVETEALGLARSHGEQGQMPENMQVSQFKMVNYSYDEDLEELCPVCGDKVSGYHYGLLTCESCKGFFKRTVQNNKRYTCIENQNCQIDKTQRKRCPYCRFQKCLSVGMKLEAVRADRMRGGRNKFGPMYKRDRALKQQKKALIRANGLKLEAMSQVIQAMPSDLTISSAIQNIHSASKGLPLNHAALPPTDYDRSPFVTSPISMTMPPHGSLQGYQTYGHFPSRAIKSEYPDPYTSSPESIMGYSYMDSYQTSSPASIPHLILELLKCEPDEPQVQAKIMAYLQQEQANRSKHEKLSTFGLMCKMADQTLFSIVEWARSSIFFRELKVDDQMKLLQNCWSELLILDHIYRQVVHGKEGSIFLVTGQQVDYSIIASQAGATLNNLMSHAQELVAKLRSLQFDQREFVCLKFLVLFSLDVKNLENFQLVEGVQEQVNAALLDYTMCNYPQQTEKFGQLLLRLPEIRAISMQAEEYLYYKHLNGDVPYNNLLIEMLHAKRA

In the case of `CC1(C)CC(N2CCN(C(c3ccccc3)c3ccccc3)CC2)=CC(=[N+]2CCCCC2)C1`, the inhibition is reported as 91.7% (active).
In the case of `COc1ccc(NC(=O)/C(Cl)=C(/Cl)S(=O)Cc2ccc(C)cc2)cn1` (stereo unspecified), the inhibition is reported as 87.2% (active).
In the case of `O=C(NCCOc1cccnc1)c1ccc(OC2CCN(Cc3ccccn3)CC2)cc1`, the inhibition is reported as 90.4% (active).
In the case of `COc1ccc2c(c1)c(=Cc1ccc(N(C)C)cc1)c1cc(-c3ccccc3)[n+](C)n12`, the inhibition is reported as 91.5% (active).
In the case of `C=CCn1c(C)cc(C2=NNC(=NCC)SC2)c1C`, the inhibition is reported as 84.2% (active).
With `COc1cccc2c1C(=O)c1c(O)c3c(c(O)c1C2=O)CC(O)(C(C)=NNC(=O)c1ccc(Cl)c(Cl)c1)CC3OC1CC(N)C(O)C(C)O1` (stereo unspecified) the inhibition was 95.6% (active).
`O=C(CC(O)(C(F)(F)F)C(F)(F)F)Nc1ccc(Cl)c(Cl)c1` was tested, and the inhibition was 100% (active).
In the case of `CC(C)(C)c1ccc(Oc2ccc(N)cc2)cc1`, the inhibition is reported as 80.6% (active).
In the case of `Cc1ccsc1C(=O)OCC(=O)c1cc(C)n(CC2CCCO2)c1C` (stereo unspecified), the inhibition is reported as 80.7% (active).

Compared with `COc1ccc(C2CC(=O)Oc3ccc(C(C)(C)C)cc32)cc1` (stereo unspecified), `COc1ccc(N2C(=O)C(O)C2c2ccc(C)cc2)cc1` (stereo unspecified) is lower in inhibition: 21.2% for the first, -10% for the second.

First: Cn1cnc(S(=O)(=O)N2C[C@@H](O)COC[C@@H]3O[C@H](CC(=O)NC4CCC4)CC[C@H]32)c1
Second: COc1ccccc1-n1ccnc(SCC(=O)NC2CCCCC2)c1=O
The inhibition of the first is lower: -18.2% for the first, 1.62% for the second.

Compared with `O=C(COC(=O)Cc1ccc(Br)cc1)Nc1c(F)c(F)c(F)c(F)c1F`, `Cc1ccc(/C=C/C(=O)OCC(=O)Nc2cccnc2Cl)cc1` is lower in inhibition: 1.54% for the first, -17.1% for the second.

Going from `CCOC(=O)CSC1=N/C(=C/c2ccc(-n3cncn3)cc2)C(=O)N1C(C)=O` to `CCCn1c(C)cc(C(=O)COC(=O)c2c(C)nn(-c3ccccc3)c2C)c1C`, the inhibition falls from 11.2% to 7.52%.

Going from `CCOC1CCCCC1NS(=O)(=O)c1ccc(Cl)cc1` (stereo unspecified) to `COc1ccc(Cl)cc1NS(=O)(=O)c1cccc(C(=O)NCC2CCCO2)c1` (stereo unspecified), the inhibition rises from 5.98% to 10.9%.

Compared with `O=C(Nc1ccc2c(c1)OCCO2)C(c1ccc(F)cc1)N1CCCCC1` (stereo unspecified), `COc1ccc(S(=O)(=O)N2CCCCC2)cc1NC(=O)C1CC(=O)N(c2ccc3c(c2)OCCO3)C1` (stereo unspecified) is higher in inhibition: 4.16% for the first, 8.99% for the second.

Compared with `CCCCCCCC[n+]1cccc(C(=O)N2c3c(nc(N)[nH]c3=O)NC(C)C2C)c1` (stereo unspecified), `C=CCn1c2ccccc2c2nnc(SCc3[nH]c(=O)[nH]c3C(=O)CCCCC(=O)OCC)nc21` is higher in inhibition: 4.18% for the first, 9.39% for the second.

Compared with `C=CCn1c(CNS(=O)(=O)c2ccc(Br)cc2)nnc1SC`, `C=CCc1cc(S(=O)(=O)c2ccc(O)c(CC=C)c2)ccc1O` is higher in inhibition: -25.5% for the first, 11.4% for the second.

First: CCS(=O)(=O)Nc1cc(C(=O)OC)ccc1C(=O)OC
Second: COC(=O)c1cn(C)c2ccc(S(=O)(=O)N3CC(C)CC(C)C3)cc2c1=O (stereo unspecified)
The inhibition of the first is higher: 7.66% for the first, -9.25% for the second.

Going from `CCOc1ccc(NS(=O)(=O)c2cc(C)c(C)cc2C)cc1` to `Cc1ccc(C)c(S(=O)(=O)Nc2cc(C)on2)c1`, the inhibition rises from 0.32% to 13.7%.

Going from `Cc1cnc(C(=O)Oc2cccc(Cl)c2Cl)cn1` to `O=C(COC(=O)c1ncc(Cl)c(Cl)c1Cl)NCc1cccs1`, the inhibition falls from 10.5% to -2.02%.

Going from `CCc1c(O)cc2n(c1=O)-c1ccccc1C2(C)C` to `CCc1ccc2[nH]c(=O)c(Cc3ccccc3)c(O)c2c1`, the inhibition rises from 6.01% to 10.4%.

First: Cc1cc(C)cc(NS(=O)(=O)c2ccc(Oc3ncc(C(F)(F)F)cc3Cl)cc2)c1
Second: COc1ccc(NS(=O)(=O)c2ccc(O)c(C(=O)OCC(=O)NC3CCCCC3)c2)cc1
The inhibition of the first is higher: 3.47% for the first, 0.7% for the second.

Compared with `COc1ccc(C2(C)ON(c3ccccc3C(F)(F)F)C2=O)cc1` (stereo unspecified), `COc1ccccc1-n1nnnc1S(=O)(=O)Cc1ccc(Cl)cc1` is higher in inhibition: -1.81% for the first, 47.7% for the second.

Going from `COCCNC(=O)C1CCN(S(=O)(=O)c2ccc3c(c2)OCCO3)CC1` to `C[C@H](NC(=O)C1CCN(S(=O)(=O)c2ccccc2)CC1)C(=O)NCc1ccccc1`, the inhibition falls from 8.61% to -15.6%.

Going from `COc1ccc(C)cc1NC(=O)CSc1cccc[n+]1[O-]` to `CCN(CC(=O)NCc1cccs1)C(=O)c1ccc(OC)c(S(=O)(=O)N2CCOCC2)c1`, the inhibition rises from -14.4% to -9.13%.

Going from `CC1(C)CC(=O)C=C(c2ccc3ncccc3c2)C1` to `Cc1nn(-c2ccccc2)c2c1C(=O)NC(=O)C(C)(C)C2`, the inhibition falls from 47.8% to 10.2%.

Compared with `CCCNC(=O)C1(C)CCCN(C(=O)c2cccc(OC(C)=O)c2C)C1` (stereo unspecified), `COC(=O)C(C(=O)Nc1cccc(Cl)c1C)C1CCCC1` (stereo unspecified) is higher in inhibition: -0.02% for the first, 1.94% for the second.

Going from `O=C(O)c1ccccc1C(=O)NC1=NN(c2ccccc2)CC1` to `O=C(Nc1ccc(Cl)c(Cl)c1)N1CC=C(c2ccccc2)CC1`, the inhibition falls from -6.24% to -22.6%.

First: CN(CCc1ccccn1)C(=O)c1ccc(OC2CCN(Cc3ccccn3)CC2)cc1
Second: Cn1cc(CNC(=O)c2ccc(OC3CCN(Cc4ccccn4)CC3)cc2)cn1
The inhibition of the first is lower: -11.4% for the first, 16.2% for the second.

First: O=C(Nc1cccc(S(=O)(=O)N2CCCC2)c1)c1cncc(Br)c1
Second: O=C(c1cc2ccccc2o1)N1CCN(S(=O)(=O)c2ccc(Cl)s2)CC1
The inhibition of the first is higher: -0.97% for the first, -4.99% for the second.

Compared with `COc1ccc(SC[C@H](Cc2ccccc2)N2CCN(CCc3ccccc3)CCC2=O)cc1`, `COc1ccc(S(=O)(=O)N2CCOC23CCN(S(=O)(=O)c2ccc([N+](=O)[O-])cc2)CC3)cc1` is higher in inhibition: -6.85% for the first, 4.75% for the second.

Going from `CCn1nc(C(=O)NNS(=O)(=O)c2cc(/C=C/C(=O)O)cc(OC)c2OC)c2ccccc2c1=O` to `COc1cccc(CNS(=O)(=O)c2cc3c(cc2C)n(C)c(=O)c(=O)n3C)c1`, the inhibition falls from 11.4% to 1.81%.

First: O=C(O)C(NS(=O)(=O)c1cccc2nsnc12)c1ccccc1 (stereo unspecified)
Second: NS(=O)(=O)c1ccc(NC(=O)/C=C/c2ccccc2Cl)cc1
The inhibition of the first is higher: -4.31% for the first, -11.9% for the second.

First: C/C=C/C(=O)Nc1ccc(N2CCN(c3ccc(C(F)(F)F)cn3)CC2)nc1
Second: CCNS(=O)(=O)c1ccc(CCC(=O)N2CCN(c3cc(Cl)ccc3C)CC2)cc1
The inhibition of the first is lower: -9.09% for the first, -4.58% for the second.

Compared with `COC(=O)c1cccc(C(=O)N2CCC(CCC(=O)NCc3ccc(F)cc3)CC2)c1`, `CC(=O)N1CCC(C(=O)OCc2ccc(Cl)cc2)(c2ccccc2)CC1` is lower in inhibition: 11.6% for the first, -12.7% for the second.

Going from `Nc1nc(SCC(=O)NNc2c(Cl)cc(Cl)cc2Cl)n[nH]1` to `COC(=O)Cc1cnc(NC(=O)CSc2nc(C(C)C)cc(=O)[nH]2)s1`, the inhibition falls from 14.2% to 7.32%.

Going from `CCc1cc(=O)oc2cc(C)cc(OC(C)C(=O)O)c12` (stereo unspecified) to `CCOC(=O)c1sc(N(Cc2ccccc2)C(=O)CN2C(=O)CN(C)C2=O)nc1C`, the inhibition falls from 6.8% to -6.11%.

Compared with `CC1CC(C)(C)CC2(C1)NC(=O)N(CC(=O)Nc1nccs1)C2=O` (stereo unspecified), `CCOc1ccc(N2CC(C(=O)N/N=C/c3sccc3C)CC2=O)cc1` (stereo unspecified) is higher in inhibition: -13.1% for the first, 3.97% for the second.

First: OCC(O)CN(c1ccccc1)c1ccccc1 (stereo unspecified)
Second: Cc1cccc(C(=O)C(O)(c2ccccc2)C2CCCCC2=O)c1 (stereo unspecified)
The inhibition of the first is higher: 9.64% for the first, -15.3% for the second.

Compared with `CC(Sc1nnc(-c2cccs2)n1C1CC1)C(=O)NCC1CCCO1` (stereo unspecified), `COCc1cc(C)n(CC(=O)NCC2CCCO2)c(=O)c1C#N` (stereo unspecified) is higher in inhibition: -12.2% for the first, -7.89% for the second.

Going from `CCNC(=O)NNC(=O)C1CC(c2cccs2)=NO1` (stereo unspecified) to `COCCn1c(C)cc(C(=O)COC(=O)CNC(=O)c2ccco2)c1C`, the inhibition falls from 19.8% to 5.6%.

Going from `CC(c1cccnc1)N(CCN(C)C)C(=O)Nc1ccc(Cl)c(Cl)c1` (stereo unspecified) to `O=C1CN(C(=O)COC(=O)c2cnc(Cl)c(Cl)c2)c2ccccc2N1`, the inhibition rises from -1.18% to 0.85%.

Compared with `CN(C)S(=O)(=O)c1ccc(Oc2ccc(S(=O)(=O)N(C)C)cc2)cc1`, `CCOc1ccc(CCNC(=O)COC(=O)c2ccc(C)c(S(=O)(=O)N3CCOCC3)c2)cc1OCC` is lower in inhibition: 26% for the first, -2.87% for the second.

Compared with `CC[C@H](C)[C@@H](C(=O)N1CCNCC1)n1cc([C@@H](N)Cc2ccc(O)cc2)nn1`, `COc1ccc(CCn2c(NN=C3CCCC3)nc3c2c(=O)[nH]c(=O)n3C)cc1` is higher in inhibition: 5.8% for the first, 14% for the second.

Compared with `CC(=O)c1cnc(SCC(=O)O)nc1C`, `O=C(O)COc1nsnc1N1CCOCC1` is higher in inhibition: -8.72% for the first, -2.76% for the second.

Going from `O=C(O)C1=C(C(=O)O)C2CCC1C2` to `Cc1ccc(CNC(=O)C2CCCN(S(C)(=O)=O)C2)cc1` (stereo unspecified), the inhibition rises from -20.2% to 14.4%.

Compared with `CCn1ccnc1CN1CCCC(C(=O)c2ccc3c4c(cccc24)CC3)C1` (stereo unspecified), `CCOCCCNC(=O)c1cn(CC(C)C)c(=O)c2c1c1ccccc1n2C` is lower in inhibition: 4.32% for the first, 0.96% for the second.

Going from `C/C=C(/C)C(=O)O[C@@H]1c2cc3c(c4c2[C@@]2(CO4)C(=O)C(OC)=C(OC)C=C2C[C@@H](C)[C@H]1C)OCO3` to `COC1(C2=NCCN2)COc2ccccc2O1` (stereo unspecified), the inhibition rises from 8.2% to 15.1%.

First: N/C(=N\S(=O)(=O)c1cc(C(F)(F)F)cc(C(F)(F)F)c1)c1cccs1
Second: Cc1cc(=O)cc(C)[nH]1
The inhibition of the first is higher: 10.3% for the first, 3.47% for the second.

Compared with `COc1ncnc2c1N=C1CC(C)(C)CC(N)=C1S2`, `CC[C@@H]1CC2=C(C(=O)OC(C)(C)O2)[C@@H](CC)O1` is lower in inhibition: 22.7% for the first, 13.2% for the second.
